Data published in PubChem BioAssay (NCATS).
Records with an inconclusive call do not appear. The source made the active and inactive calls. Unless noted, calls come from the whole dose curve; as a rule, active = well fitted curve in the direction sought with a large enough effect; inconclusive = small, poorly fitted or top-dose-only effect, or another doubt; inactive = no such curve, though single readings can be large; an effect the other way counts as inactive or inconclusive.

Tests used:
[1] = molecular target: Lysosomal acid glucosylceramidase (Homo sapiens) (UniProt P04062); test: Glucocerebrosidase-p2 (AID 348; in the data active = potency below about 10 µM; note: potency is the fitted concentration of half-maximal effect); settings: purified GBA, blue fluorogenic substrate, 40 min
Sequence of Lysosomal acid glucosylceramidase (Homo sapiens) (P04062 whole entry, looked up): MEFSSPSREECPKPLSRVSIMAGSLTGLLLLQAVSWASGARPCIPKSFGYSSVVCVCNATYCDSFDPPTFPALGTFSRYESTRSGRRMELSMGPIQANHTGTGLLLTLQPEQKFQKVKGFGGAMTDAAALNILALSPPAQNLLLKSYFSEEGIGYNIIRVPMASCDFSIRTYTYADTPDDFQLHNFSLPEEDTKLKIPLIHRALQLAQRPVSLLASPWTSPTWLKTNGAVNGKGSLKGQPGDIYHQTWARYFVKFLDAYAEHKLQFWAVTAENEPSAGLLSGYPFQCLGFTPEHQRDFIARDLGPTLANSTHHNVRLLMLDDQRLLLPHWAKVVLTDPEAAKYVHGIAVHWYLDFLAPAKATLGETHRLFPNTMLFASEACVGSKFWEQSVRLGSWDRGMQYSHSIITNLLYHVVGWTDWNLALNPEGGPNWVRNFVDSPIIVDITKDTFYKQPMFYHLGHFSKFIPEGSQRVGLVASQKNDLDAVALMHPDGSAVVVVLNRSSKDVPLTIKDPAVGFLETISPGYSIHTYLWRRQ
In short: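 Compounds titrated from 0.6 nM upwards against 0.2 nM enzyme in pH 5.9 citric acid/KH2PO4, taurocholate, tween-20; blue fluorogenic substrate 80 uM, 40 min room temperature, stopped and read Ex 365/Em 440 for AC50.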

[2] = AP1 Signaling Pathway (AID 357; active = well fitted curve in either direction with a large enough effect, not every such curve was filed as active;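 note: ME-180 reporter cells stimulated with EGF at its EC50 level; % is set by controls: 0 for no effect and ±100 for the full control effect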); settings: ME-180 AP-1-bla reporter, EGF-induced, beta-lactamase ratio, 5 h; at 7.69 µM (top of the series) unless noted
In short: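 A ratiometric CCF4 readout (405 nm excitation; 460 and 530 nm emission) quantified AP-1-driven beta-lactamase in ME-180 cells after 5 h with compound and EC50 EGF; AC50 values were derived for activators and inhibitors.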

[3] = NFAT Signaling Pathway (AID 444; active = well fitted curve in either direction with a large enough effect, not every such curve was filed as active;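 note: carbachol stimulus at about its EC50 of 1 µM final; % is set by controls: 0 for no effect and ±100 for the full control effect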); settings: Jurkat NFAT-bla M1, carbachol, beta-lactamase ratio, 5 h; at 7.69 µM (top of the series) unless noted
In short: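 Read-out: CCF4 FRET ratio (460 nm/530 nm) after 1 h RT dye loading, used for %activity and AC50 from titration series. Cells: Jurkat NFAT-β-lactamase/M1 line, treated with compound plus 1 uM carbachol for 5 h, 37 °C.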

[4] = Stat Signaling Pathway (AID 446; active = well fitted curve in either direction with a large enough effect, not every such curve was filed as active;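 note: ME-180 cervical cancer cells given 40 pM IL-6 alongside compound; SIE-controlled beta-lactamase reporter measured as 460/530 nm FRET emission ratio; % is set by controls: 0 for no effect and ±100 for the full control effect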); settings: ME-180 SIE beta-lactamase reporter, IL-6 stimulated, 5 h; at 7.69 µM (top of the series) unless noted
In short: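 Screening format detects activators and inhibitors alike: ME-180 SIE-bla cells stimulated at 40 pM IL-6 for 5 hrs with compound, then dual-emission beta-lactamase read at 405 nm excitation.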

[5] = molecular target: Glucocorticoid receptor (Homo sapiens) (UniProt P04150); test: GR-GFP Redistribution (AID 450;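 active = compounds whose dose series gives a full or clear partial fitted curve of increased nuclear translocation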; note: potency is the fitted concentration of half-maximal effect); settings: U2OS GR-GFP nuclear translocation, laser cytometry, 2 h
Sequence of Glucocorticoid receptor (Homo sapiens) (P04150 whole entry, looked up, the tested form may be a part): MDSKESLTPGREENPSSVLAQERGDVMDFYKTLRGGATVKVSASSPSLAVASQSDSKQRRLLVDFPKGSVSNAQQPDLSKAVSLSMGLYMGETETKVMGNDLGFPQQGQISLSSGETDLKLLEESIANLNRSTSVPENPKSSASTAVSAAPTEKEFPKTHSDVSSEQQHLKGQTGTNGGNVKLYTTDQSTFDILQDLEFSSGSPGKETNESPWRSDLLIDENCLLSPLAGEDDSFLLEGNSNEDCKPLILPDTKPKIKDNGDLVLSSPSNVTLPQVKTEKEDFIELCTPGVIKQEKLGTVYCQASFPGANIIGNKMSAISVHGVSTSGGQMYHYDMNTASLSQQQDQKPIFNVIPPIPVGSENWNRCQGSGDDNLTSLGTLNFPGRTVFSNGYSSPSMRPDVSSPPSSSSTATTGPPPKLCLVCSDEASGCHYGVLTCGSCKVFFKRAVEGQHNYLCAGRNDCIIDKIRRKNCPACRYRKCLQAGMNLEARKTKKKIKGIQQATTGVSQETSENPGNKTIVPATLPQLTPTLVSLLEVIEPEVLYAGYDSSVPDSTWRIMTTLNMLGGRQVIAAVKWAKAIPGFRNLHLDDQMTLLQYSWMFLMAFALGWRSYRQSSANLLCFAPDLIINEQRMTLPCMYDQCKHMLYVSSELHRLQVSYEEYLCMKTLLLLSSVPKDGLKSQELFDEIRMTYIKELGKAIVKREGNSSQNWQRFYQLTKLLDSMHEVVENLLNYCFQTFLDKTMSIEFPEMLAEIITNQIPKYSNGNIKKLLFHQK

[6] = molecular target: Glucocorticoid receptor (Homo sapiens) (UniProt P04150); test: GR-EFC Redistribution (AID 451; calls by dose curve; note: potency is the fitted concentration of half-maximal effect); settings: CHO-K1 GR-EFC translocation, beta-gal luminescence, 2 h
In short: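 Translocation of GR-ED fusion to nuclear EA restores b-gal, read by luminescence after 1 h room-temperature detection. Engineered CHO-K1 biosensor cells, 1,000/well, exposed 2 h at 37 C to titrations up to 46 uM final.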

[7] = molecular target: Mitogen-activated protein kinase 10 (Mus musculus) (UniProt Q61831); test: JNK3 AlphaScreen Assay (AID 530; active = well fitted curve in either direction with a large enough effect, not every such curve was filed as active;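 note: kinase came from lysate of stimulated human HepG2 cells; signal reports phosphorylation of biotinylated GST-cJun 1-79 at Ser73 with 10 µM ATP; % is set by controls: 0 for no effect and ±100 for the full control effect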); settings: JNK3 lysate, c-Jun phosphorylation; series mostly up to 57.1 µM
In short: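 Compound titrations were preincubated 15 minutes at room temperature with substrate, antibody and pre-activated JNK3-containing HepG2 lysate. Reactions were started with 10 uM ATP and stopped with EDTA-containing bead buffer for AlphaScreen detection.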

[8] = molecular target: Cytochrome P450 3A4 (Homo sapiens) (UniProt P08684); test: qHTS Assay for Inhibitors and Substrates of Cytochrome P450 3A4 (AID 884); settings: recombinant CYP3A4, Luciferin-PPXE luminescence; series mostly up to 57.1 µM; note: nearly all actives have a fitted effect of over 50% in size; note: potency is the fitted concentration of half-maximal effect
Sequence of Cytochrome P450 3A4 (Homo sapiens) (P08684 whole entry, looked up): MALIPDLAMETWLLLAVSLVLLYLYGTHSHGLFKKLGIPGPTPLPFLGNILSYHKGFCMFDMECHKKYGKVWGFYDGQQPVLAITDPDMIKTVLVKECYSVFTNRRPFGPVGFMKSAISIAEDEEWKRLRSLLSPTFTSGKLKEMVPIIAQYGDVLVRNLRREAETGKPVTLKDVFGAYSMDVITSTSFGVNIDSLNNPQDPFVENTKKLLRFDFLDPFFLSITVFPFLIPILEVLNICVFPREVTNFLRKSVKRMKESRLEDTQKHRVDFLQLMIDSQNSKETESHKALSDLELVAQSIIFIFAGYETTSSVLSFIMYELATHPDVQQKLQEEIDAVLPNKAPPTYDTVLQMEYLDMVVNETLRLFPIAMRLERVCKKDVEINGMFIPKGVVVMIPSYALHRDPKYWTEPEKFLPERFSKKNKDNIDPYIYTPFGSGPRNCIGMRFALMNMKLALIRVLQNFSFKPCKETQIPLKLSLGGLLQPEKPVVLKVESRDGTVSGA
In short: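 20 nM human CYP3A4 with 25 uM Luciferin-PPXE (at KM) in 200 mM KPO4, preincubated 10 min with compound; NADPH regeneration started a 60 min RT reaction. Luciferin detected by luminescence, normalized to 57 uM ketoconazole as full inhibition.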

[9] = molecular target: Cytochrome P450 3A4 (Homo sapiens) (UniProt P08684); test: qHTS Assay for Activators of Cytochrome P450 3A4 (AID 885); settings: recombinant CYP3A4, Luciferin-PPXE luminescence, 60 min; series mostly up to 57.1 µM; note: nearly all actives have a fitted effect of over 65% in size
In short: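 Steps: enzyme/substrate mix dispensed; compound added, 10 min RT; NADPH regeneration solution added, 60 min RT; luciferin detection buffer stops reaction; 20 min later luminescence measured.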

[10] = molecular target: Cytochrome P450 2C19 (Homo sapiens) (UniProt P33261); test: qHTS Assay for Inhibitors and Substrates of Cytochrome P450 2C19 (AID 899); settings: recombinant CYP2C19, luciferin-H EGE luminescence; series mostly up to 57.1 µM; note: nearly all actives have a fitted effect of over 60% in size; note: potency is the fitted concentration of half-maximal effect
Sequence of Cytochrome P450 2C19 (Homo sapiens) (P33261 whole entry, looked up): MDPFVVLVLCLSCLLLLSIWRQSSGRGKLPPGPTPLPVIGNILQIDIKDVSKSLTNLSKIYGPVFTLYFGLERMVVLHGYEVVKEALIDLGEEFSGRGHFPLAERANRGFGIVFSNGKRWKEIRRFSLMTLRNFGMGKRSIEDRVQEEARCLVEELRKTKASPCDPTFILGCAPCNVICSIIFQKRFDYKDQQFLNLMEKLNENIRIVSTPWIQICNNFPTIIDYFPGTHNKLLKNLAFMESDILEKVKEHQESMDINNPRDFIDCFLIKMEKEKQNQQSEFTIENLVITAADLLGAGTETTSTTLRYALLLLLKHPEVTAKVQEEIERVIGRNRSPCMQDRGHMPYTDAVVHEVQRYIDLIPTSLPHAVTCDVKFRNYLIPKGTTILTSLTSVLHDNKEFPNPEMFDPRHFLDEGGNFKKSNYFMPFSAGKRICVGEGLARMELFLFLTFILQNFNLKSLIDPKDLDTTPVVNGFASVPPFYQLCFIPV
In short: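 Reactions contain 5nM enzyme, 10uM Luciferin-H EGE (KM) and 50mM KPO4; compound preincubates 10 min at 37C, NADPH regeneration starts turnover for 60 min. Luminescence after detection reagent gives activity.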

[11] = qHTS Assay for Lipid Storage Modulators (AID 1519; calls by dose curve); settings: Drosophila S3 cells, BODIPY lipid droplet/cell ratio, laser cytometry, cells loaded with oleic acid; for activity change, negative = inhibition: at 57.5 µM (top of the series)
In short: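 Cells seeded at 5,000 per well were treated with compounds over a concentration series and loaded with oleic acid (400 uM, as added). Lipid droplet fluorescence (488 nm excitation, 500-530 nm channel) was read by laser-scanning cytometry and normalized to 20 uM Triacsin C.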

[12] = molecular target: Dual specificity protein kinase CLK4 (Homo sapiens) (UniProt Q9HAZ1); test: qHTS Assay for Inhibitors of CDC-like Kinase 4 (ADP-FP Assay) (AID 1795); settings: Transcreener ADP fluorescence polarization; series mostly up to 50 µM;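 note: recombinant human CLK4 phosphorylating RS repeat peptide at 1 µM ATP; % is set by controls: 0 for no effect and ±100 for the full control effect; nearly all actives have a fitted effect of over 60% in size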
Sequence of Dual specificity protein kinase CLK4 (Homo sapiens) (Q9HAZ1 whole entry, looked up): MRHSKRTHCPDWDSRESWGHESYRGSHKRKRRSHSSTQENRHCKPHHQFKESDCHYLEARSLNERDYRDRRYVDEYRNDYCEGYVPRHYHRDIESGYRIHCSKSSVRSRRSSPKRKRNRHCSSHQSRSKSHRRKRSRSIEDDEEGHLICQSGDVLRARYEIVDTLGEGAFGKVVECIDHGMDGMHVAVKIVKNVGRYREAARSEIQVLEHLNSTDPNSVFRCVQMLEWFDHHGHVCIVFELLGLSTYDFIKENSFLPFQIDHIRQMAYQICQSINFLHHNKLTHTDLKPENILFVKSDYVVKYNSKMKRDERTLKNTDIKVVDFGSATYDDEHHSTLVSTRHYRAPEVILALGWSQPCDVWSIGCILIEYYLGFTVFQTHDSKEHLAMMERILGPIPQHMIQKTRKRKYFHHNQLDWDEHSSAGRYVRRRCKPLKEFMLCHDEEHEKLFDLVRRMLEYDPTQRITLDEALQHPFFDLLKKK
In short: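 Kinase activity was followed as ADP output, converted from fluorescence polarization with a calibration curve. Reactions ran one hour at low ATP (1 uM) with RS peptide substrate.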

[13] = Primary qHTS for small molecule stabilizers of the endoplasmic reticulum resident proteome: Secreted ER Calcium Modulated Protein (SERCaMP) assay (AID 1508630); settings: SH-SY5Y GLuc-SERCaMP (Gaussia luciferase released on ER calcium loss) secretion, thapsigargin, luminescence; series mostly up to 38.4 µM; note: % is set by controls: 0 for no effect and ±100 for the full control effect
In short: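 GLuc-SERCaMP-expressing SH-SY5Y cells, pretreated 16 h with compound, are challenged with thapsigargin to empty ER calcium stores; after 4 h, coelenterazine is added directly to the medium and luminescence is imaged.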

[14] = molecular target: Ubiquitin carboxyl-terminal hydrolase 1 (Homo sapiens) (UniProt O94782); test: Inhibitors of USP1/UAF1: Pilot qHTS (AID 504865); settings: purified USP1/UAF1, Ub-rhodamine cleavage fluorescence; series mostly up to 54.9 µM;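 note: rhodamine fluorescence freed from ubiquitin-rhodamine substrate followed over time; top concentration of the series differs between compounds; % is set by controls: 0 for no effect and ±100 for the full control effect; nearly all actives have a fitted effect of over 35% in size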
Sequence of Ubiquitin carboxyl-terminal hydrolase 1 (Homo sapiens) (O94782 whole entry, looked up): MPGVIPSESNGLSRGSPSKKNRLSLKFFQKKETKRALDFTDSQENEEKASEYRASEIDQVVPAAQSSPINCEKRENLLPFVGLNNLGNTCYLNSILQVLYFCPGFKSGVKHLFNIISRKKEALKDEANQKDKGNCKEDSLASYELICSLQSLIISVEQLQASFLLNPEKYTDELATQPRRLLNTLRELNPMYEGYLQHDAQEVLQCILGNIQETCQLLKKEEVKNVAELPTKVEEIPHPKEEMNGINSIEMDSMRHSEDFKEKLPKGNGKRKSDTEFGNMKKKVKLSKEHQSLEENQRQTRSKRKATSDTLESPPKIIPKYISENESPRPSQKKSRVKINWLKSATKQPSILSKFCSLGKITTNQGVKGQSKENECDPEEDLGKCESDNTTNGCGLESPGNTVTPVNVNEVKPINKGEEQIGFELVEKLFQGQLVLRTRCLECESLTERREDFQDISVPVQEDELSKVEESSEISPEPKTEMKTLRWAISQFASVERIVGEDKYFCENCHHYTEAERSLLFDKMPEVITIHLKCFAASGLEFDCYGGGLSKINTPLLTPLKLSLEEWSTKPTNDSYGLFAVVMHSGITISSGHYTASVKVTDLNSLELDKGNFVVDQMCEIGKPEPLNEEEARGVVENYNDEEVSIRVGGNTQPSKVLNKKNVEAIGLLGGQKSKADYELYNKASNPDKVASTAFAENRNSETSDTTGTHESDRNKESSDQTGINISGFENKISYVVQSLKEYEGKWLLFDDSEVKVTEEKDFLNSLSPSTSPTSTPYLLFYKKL
In short: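 Enzyme-free wells gave the negative control, while test wells held 1nM USP1/UAF1 preincubated with compound for 15 min at room temperature. Ub-Rho at 150nM final started the reaction, and fluorescence at 480/540 nm was recorded kinetically.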

[15] = molecular target: Cytochrome P450 1A2 (Homo sapiens) (UniProt P05177); test: p450-cyp1a2 (AID 410; calls by dose curve; note: potency is the fitted concentration of half-maximal effect); settings: recombinant CYP1A2, luciferin-ME demethylation, luminescence; series mostly up to 57 µM
Sequence of Cytochrome P450 1A2 (Homo sapiens) (P05177 whole entry, looked up): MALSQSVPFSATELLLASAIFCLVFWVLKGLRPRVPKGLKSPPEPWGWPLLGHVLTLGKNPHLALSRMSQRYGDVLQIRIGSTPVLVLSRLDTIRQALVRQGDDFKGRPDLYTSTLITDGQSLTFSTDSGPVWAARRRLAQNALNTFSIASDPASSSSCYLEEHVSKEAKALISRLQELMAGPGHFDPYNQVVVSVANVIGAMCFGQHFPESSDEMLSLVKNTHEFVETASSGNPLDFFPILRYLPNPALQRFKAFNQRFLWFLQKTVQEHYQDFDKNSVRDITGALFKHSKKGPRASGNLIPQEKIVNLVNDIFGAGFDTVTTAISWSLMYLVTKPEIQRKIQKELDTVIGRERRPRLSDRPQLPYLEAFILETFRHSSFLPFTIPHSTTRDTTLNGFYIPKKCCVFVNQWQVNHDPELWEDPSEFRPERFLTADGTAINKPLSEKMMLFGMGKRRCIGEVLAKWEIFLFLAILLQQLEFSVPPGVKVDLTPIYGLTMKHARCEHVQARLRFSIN
In short: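 Luminescent readout of luciferin formed from Luciferin-ME by human CYP1A2; data normalized against complete inhibition by 57 uM furafylline. Enzyme 20nM, substrate 100uM at Km, 100mM KPO4 buffer, 60 min reaction at room temperature.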

[16] = molecular target: 3',5'-cyclic-AMP phosphodiesterase 4B (Homo sapiens) (UniProt Q07343); test: qHTS Assay for Inhibitors of PDE-IV (AID 607; active = well fitted activation curve with a large enough effect in the main read-out, with a control signal flat, not every such curve was filed as active; note: % of control where 0% means no effect); settings: HEK293 ACTOne CNG channel cells, membrane potential fluorescence; series mostly up to 22.9 µM
Sequence of 3',5'-cyclic-AMP phosphodiesterase 4B (Homo sapiens) (Q07343 whole entry, looked up): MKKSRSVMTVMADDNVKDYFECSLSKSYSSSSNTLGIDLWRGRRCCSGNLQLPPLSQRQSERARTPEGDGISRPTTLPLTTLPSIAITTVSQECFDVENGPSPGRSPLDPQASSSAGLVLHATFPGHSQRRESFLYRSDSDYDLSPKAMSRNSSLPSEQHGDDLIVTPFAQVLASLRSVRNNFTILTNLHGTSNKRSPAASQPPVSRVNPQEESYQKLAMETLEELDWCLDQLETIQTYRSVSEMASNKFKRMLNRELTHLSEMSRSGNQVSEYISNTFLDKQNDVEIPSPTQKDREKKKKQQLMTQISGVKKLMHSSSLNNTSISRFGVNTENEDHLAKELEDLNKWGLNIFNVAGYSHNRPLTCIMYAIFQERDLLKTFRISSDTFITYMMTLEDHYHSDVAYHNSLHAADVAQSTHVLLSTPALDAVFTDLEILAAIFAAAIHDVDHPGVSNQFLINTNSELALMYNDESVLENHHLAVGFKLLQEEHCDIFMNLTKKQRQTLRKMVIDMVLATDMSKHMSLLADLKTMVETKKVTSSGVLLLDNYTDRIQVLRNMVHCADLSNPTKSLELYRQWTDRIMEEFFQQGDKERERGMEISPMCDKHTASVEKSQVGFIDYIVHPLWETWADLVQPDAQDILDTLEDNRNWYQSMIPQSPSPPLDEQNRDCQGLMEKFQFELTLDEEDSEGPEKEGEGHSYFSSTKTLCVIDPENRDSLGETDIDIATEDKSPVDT
In short: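 The readout is membrane depolarisation from a cAMP-sensing CNG channel, detected with a potential dye at ex 535/em 590. Cells were HEK293-derived (endogenous PDE-IV) at 1000 cells/well, titrated up to 22.9 uM final.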

[17] = qHTS Assay for Identification of Small Molecule Agonists for Hypoxia Response Element Signaling Pathway (AID 914; active = well fitted activation curve with a large enough effect in the signal ratio, with a control signal flat, not every such curve was filed as active; the % refers to the signal ratio; note: potency is the fitted concentration of half-maximal effect; for activation: % of control where 0% means no effect); settings: ME-180 (cervical carcinoma) HRE-bla reporter, beta-lactamase ratio, CoCl2, 17 h; activation: stronger effect = higher value
In short: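 HRE-bla ME-180 cells, overnight plating in Opti-MEM with 0.5% dialyzed FBS; cpd titration + EC50 CoCl2, 17 h, 37 degrees Celsius; CCF4 2.5 h RT; 460/530 nm ratio; AC50.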

[18] = molecular target: Cytochrome P450 2C9 (Homo sapiens) (UniProt P11712); test: qHTS Assay for Inhibitors and Substrates of Cytochrome P450 2C9 (AID 883); settings: recombinant CYP2C9, luciferin-H luminescence, 60 min; series mostly up to 57.1 µM; note: % is set by controls: 0 for no effect and ±100 for the full control effect; nearly all actives have a fitted effect of over 60% in size
In short: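 Turnover of Luciferin-H (100uM, KM) by 10nM human CYP2C9 was measured over 60 min at 37C with NADPH regeneration; inhibitors and some substrates reduce luminescence. Data normalized to sulphaphenazole 57uM.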

[19] = measured here: cell count channel max response
[20] = measured here: lipid channel max response

COc1cccc(-c2cncnc2Nc2ccc(F)cc2)c1
Potency [1]: > 11.4 µM (inactive) | activity change, negative = inhibition [2]: -13.2% (inactive) | activity change, negative = inhibition [3]: 13.9% (inactive) | activity, negative = inhibition [4]: -10.1% (inactive) | Potency [5]: > 46 µM (inactive) | Potency [6]: > 46 µM (inactive) | outcome [7]: inactive | Potency [8]: 0.794 µM (active) | Potency [9]: inactive | Potency [10]: 0.398 µM (active) | activity change, negative = inhibition [11]: 9.47% (inactive) | max response [11, 19]: 6.55% | max response [11, 20]: 18.7% | Potency [12]: inactive | Potency [13]: inactive

CN(Cc1ccco1)c1ncnc2ccc(-c3ccccc3C(F)(F)F)cc12
Potency [1]: > 11.4 µM (inactive) | activity change, negative = inhibition [2]: 4.42% (inactive) | activity change, negative = inhibition [3]: -18.5% (inactive) | activity, negative = inhibition [4]: -19.3% (inactive) | Potency [5]: > 46 µM (inactive) | Potency [6]: > 46 µM (inactive) | outcome [7]: inactive | Potency [9]: inactive | Potency [10]: 3.16 µM (active) | activity change, negative = inhibition [11]: -0.853% (inactive) | max response [11, 19]: 20.9% | max response [11, 20]: 18.1% | Potency [12]: inactive | Potency [14]: inactive | Potency [13]: inactive

N#Cc1cccc(-c2nc3cnc(N4CCOCC4)nc3n(C3CC3)c2=O)c1
Potency [15]: 2.51 µM (active) | Potency [5]: > 9.22 µM (inactive) | Potency [6]: > 46 µM (inactive) | outcome [7]: inactive | Potency [16]: inactive | Potency [9]: inactive | Potency [17]: 3.16 µM (active) | activity change, negative = inhibition [11]: -2.2% (inactive) | max response [11, 19]: 17.6% | max response [11, 20]: 13.2% | Potency [12]: inactive | Potency [14]: inactive | Potency [13]: inactive

COc1ccccc1CNc1ncncc1-c1cccnc1
Potency [1]: > 11.4 µM (inactive) | activity change, negative = inhibition [2]: 3.62% (inactive) | Potency [15]: 0.794 µM (active) | activity change, negative = inhibition [3]: 2.12% (inactive) | activity, negative = inhibition [4]: 5.57% (inactive) | Potency [5]: > 46 µM (inactive) | Potency [6]: > 46 µM (inactive) | outcome [7]: inactive | Potency [16]: inactive | Potency [8]: 0.794 µM (active) | Potency [9]: inactive | activity change, negative = inhibition [11]: 3.76% (inactive) | max response [11, 19]: 11.7% | max response [11, 20]: 13.8% | Potency [12]: inactive | Potency [13]: inactive

CN(C)c1ncc2ncc(=O)n(C3CC3)c2n1
Potency [1]: > 11.4 µM (inactive) | activity change, negative = inhibition [2]: 0.558% (inactive) | Potency [15]: 3.16 µM (active) | activity change, negative = inhibition [3]: -1.2% (inactive) | activity, negative = inhibition [4]: -11.1% (inactive) | Potency [5]: > 9.22 µM (inactive) | Potency [6]: > 46 µM (inactive) | outcome [7]: inactive | Potency [16]: inactive | activity change, negative = inhibition [11]: 7.21% (inactive) | max response [11, 19]: 15.8% | max response [11, 20]: 22.4% | Potency [12]: inactive | Potency [14]: inactive | Potency [13]: inactive

CCNc1ncc2nc(C)c(=O)n(-c3ccc(OC)cc3)c2n1
Potency [1]: > 11.4 µM (inactive) | activity change, negative = inhibition [2]: -29.8% (inactive) | Potency [15]: 15.8 µM (active) | activity change, negative = inhibition [3]: 14.3% (inactive) | activity, negative = inhibition [4]: -9.6% (inactive) | Potency [5]: > 9.22 µM (inactive) | Potency [6]: > 46 µM (inactive) | outcome [7]: inactive | Potency [18]: inactive | Potency [8]: inactive | Potency [10]: inactive | activation [17]: -10.1% (inactive) | activity change, negative = inhibition [11]: 4.59% (inactive) | max response [11, 19]: 11.9% | max response [11, 20]: 15% | Potency [12]: inactive | Potency [14]: inactive | Potency [13]: inactive
